# Rows were chosen to be rich in hits. Some 1.7% of all compounds tested hit in one or more screens of this group.
# PTHR1 agonist: activates the human parathyroid hormone receptor PTHR1; Q03431; HEK293 GP2 PTHR1 cells, GloSensor cAMP luminescence, 1 h; Potency, µM (titrated, usually from 115 µM), for the others: at the top dose activation, most hits filed as activators; 410,000 compounds, 0.075% hits; also: nearly all actives have a fitted effect of over 55% in size
# Target sequence (Q03431 whole entry, looked up): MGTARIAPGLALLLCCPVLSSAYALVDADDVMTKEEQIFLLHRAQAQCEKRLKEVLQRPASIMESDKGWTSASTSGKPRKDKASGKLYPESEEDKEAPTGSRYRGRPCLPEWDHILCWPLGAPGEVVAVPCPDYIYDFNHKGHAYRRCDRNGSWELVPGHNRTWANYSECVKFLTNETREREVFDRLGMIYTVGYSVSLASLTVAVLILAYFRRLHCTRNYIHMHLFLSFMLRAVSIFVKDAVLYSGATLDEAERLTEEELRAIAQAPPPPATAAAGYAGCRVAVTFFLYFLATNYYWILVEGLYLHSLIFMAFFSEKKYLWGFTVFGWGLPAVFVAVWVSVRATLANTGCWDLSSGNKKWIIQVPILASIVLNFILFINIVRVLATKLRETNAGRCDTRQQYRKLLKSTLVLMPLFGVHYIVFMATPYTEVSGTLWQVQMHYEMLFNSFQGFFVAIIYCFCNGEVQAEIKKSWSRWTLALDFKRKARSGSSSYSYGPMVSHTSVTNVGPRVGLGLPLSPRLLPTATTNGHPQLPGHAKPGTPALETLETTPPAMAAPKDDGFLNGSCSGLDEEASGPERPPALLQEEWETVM
#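 HEK-293-derived GP2 cells expressing PTHR1 and a GloSensor cAMP reporter, 3,000/well, plated overnight, given luciferin plus IBMX (each 0.5 mM as added) for 1 h at 37 °C, then compound for 1 h at 37 °C. Luminescence was read after 15 min at room temperature.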
# GLP-1R inv ag: inverse agonists of human GLP-1 receptor; P43220; 410,000 compounds, 1.6% hits; AID 624417; HEK293 GLP-1R CRE-luciferase, luminescence, 24 h; GLP-1R form is constitutively active; Potency, µM (top dose mostly 38.3 µM), for the others: top-dose activity change, negative = inhibition, most hits filed as inhibitors; also: % is scaled to controls: 0 for no effect and ±100 for the full control effect; nearly all actives have a fitted effect of over 55% in size
#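 GLP-1R inverse agonism mode: basal reporter luminescence in engineered HEK293 cells measured after one day of compound exposure at 37 deg C, with a 12 min room-temperature detection step.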
# GLP1R cytotox: cytotoxicity counter-screen for GLP-1 receptor inverse agonists | 410,000 compounds, 0.13% hits | HEK293 cAMP-luciferase reporter cells, luminescence, 24 h | Potency, µM (series often up to 38.3 µM), inactives show at the top dose activity change, negative = inhibition, hits mostly inhibitors;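 also: loss of luciferase light is scored as toxicity; % is scaled to controls: 0 for no effect and ±100 for the full control effect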
#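 Luminescence readout: signal drop marks cytotoxicity. Plated cells grew 12 h at 37 °C, 5% CO2, received 23 nL compound for 24 h, then got luciferase reagent, read after 12 min at RT.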
# GLP-1R agonist: activates the human GLP-1 receptor; 380,000 compounds, 0.007% hits; HEK293 GLP-1R CRE-luciferase, luminescence, 4-6 h; cells express a hypersensitive GLP-1R form; AID 624172; Potency, µM (series often up to 45.6 µM), inactives show top-dose activation, hits mostly activators; also: % of control where 0% means no effect
# * hit, by the source's call; i = inactive; ? = inconclusive; nt = no result shown; ! = repeats disagree; [ ] = another dose, or the depositor's remark. Calls follow the shape of the dose curve; as a rule, active = well fitted curve in the direction sought with a large enough effect; inconclusive = small, poorly fitted or top-dose-only effect, or another doubt; inactive = no such curve, though single readings can be large; an effect the other way counts as inactive or inconclusive. Potency is read from the fitted curve at half-maximal effect.
SMILES,PTHR1 agonist,GLP-1R inv ag,GLP1R cytotox,GLP-1R agonist
COc1ccc(Nc2cc(C)c3c(O)cccc3n2)cc1,i,13µM*,-26%,1%
Cc1ccc(S(=O)(=O)N2CCCCC2)cc1C(=O)N(CCc1ccccc1)Cc1ccccc1,-3%,4.5µM*,10%,-6%
O=C(Cc1cccs1)Nc1nc2c(s1)CCCC2,-44%[57.5 µM],0%,13%,13%
CN(C)c1ccc(C(CNC(=O)c2cccc(C(F)(F)F)c2)N2CCCC2)cc1 (configuration not stated),-1%,?,-4%,nt
CS(=O)(=O)Nc1ccc(C2=NN(C(=O)CCCC(=O)O)C(c3cccs3)C2)cc1 (configuration not stated),-4%,11%,14%,-1%
COc1cccc(N2CCN(C(=O)c3c(C)oc4ncnc(N5CCOCC5)c34)CC2)c1,-3%,0%,-5%,nt
COc1cccc(NC(=O)CN(C)CC(=O)Nc2cccc(C(F)(F)F)c2)c1,-8%,7.1µM*,-12%,26%
CC[C@H](C)[C@H]1CNC(=S)N1CC1CCN(CCC23CC4CC(CC(C4)C2)C3)CC1,-70%,-35%,3%,6%
CN(Cc1ccccc1)C(=O)CSc1nc2ccccc2n1Cc1ccccc1F,-23%,-15%,-2%,nt
CCOCCCNC(=O)/C(C#N)=C/c1cc(OC)c(O)c([N+](=O)[O-])c1,-19%,?,?,8%
COc1cc(CNCCO)ccc1OCCc1ccccc1,?,1µM*,3%,-3%
CC(=O)Nc1ccc(NC(=O)CCC(=O)OCC(=O)c2ccc(F)cc2)cc1,16%,4%,0%,-8%
CCN(Cc1ccccc1)S(=O)(=O)c1cc(C(=O)NCC2CCCCC2)ccc1OC,-12%,?,-11%,9%
OCCOCCNc1ncnc2c1c(-c1ccccc1)cn2-c1ccccc1,0%,2%,-3%,27%
N#Cc1ccccc1N/C=C/C(=O)c1ccc(Cl)cc1,-21%,6.3µM*,-1%,11%
O=C(COC(=O)c1cc([N+](=O)[O-])ccc1N1CCOCC1)NCc1ccc(Cl)cc1Cl,i,11µM*,-25%,7%
COc1cc(NC(=O)N2CCc3nc(Nc4cc(Cl)cc(Cl)c4)ncc3C2)cc(OC)c1OC,-68%,10µM*,?,-2%
CCC1(c2cnc[nH]2)Cc2ccccc2C1,nt,nt,nt,-1%
COc1c(Cl)cc(C(=O)Nc2ccccc2-c2ccccc2)cc1Cl,-20%,10µM*,8%,-12%
CCCCn1cnc2c(c(-c3ccccc3)c(-c3ccccc3)n2Cc2ccco2)c1=N,i,?,?,0%
C[C@H](O)[C@@H]1CN2CCc3c([nH]c4ccccc34)[C@@H]2C[C@@H]1N(C)C(=O)Nc1cc(Cl)cc(Cl)c1,-23%,?,1%,-3%
COc1cc(NC(=O)CSc2nc(-c3ccc(C(C)C)cc3)no2)cc(OC)c1,i,9%,3%,nt
Cc1ccc2nc(SC(C(=O)Nc3ccc(F)cc3)c3ccccc3)[nH]c2c1 (configuration not stated),-9%,5.6µM*,?,-18%
CN(C)S(=O)(=O)Oc1ccsc1C(=O)Nc1cccc(Cl)c1,i,-13%,6%,14%
CC1CC2C3CCC4=CC(=O)C=CC4(C)[C@@]3(F)C(O)CC2(C)[C@@]1(O)C(=O)CCl (some centres not stated),nt,nt,nt,4%
SMILES,PTHR1 agonist,GLP-1R inv ag,GLP1R cytotox,GLP-1R agonist
CCN(CC)c1ccc(C2C(C(N)=O)=C(C)Nc3nc(SCc4ccccc4Cl)nn32)cc1 (configuration not stated),-22%,4%,4%,0%
COc1ccc(N(Cc2ccccc2)C(=O)c2nc(S(C)(=O)=O)ncc2Cl)cc1,-26%,10µM*,?,nt
Cc1ccc(S(=O)(=O)Cc2ccc(C(=O)NCCc3ccc(Cl)cc3)o2)cc1,-72%,10µM*,-13%,-2%
CCc1cccc(C)c1NC(=O)C(CC)n1nc(C)c2c(C)n(-c3ccccc3)nc2c1=O (configuration not stated),-2%,-25%,8%,nt
COC(=O)c1[nH]c2ccc(C)cc2c1NC(=O)CN1CCN(C(=O)c2ccccc2)CC1,-11%[57.5 µM],-32%,?,0%
NC(=S)NS(=O)(=O)c1ccc(N)cc1,nt,nt,nt,2%
CC1CCc2c(sc(NC(=O)CSc3ncn[nH]3)c2C#N)C1 (configuration not stated),-27%,-8%,-6%,4%
CNC(=S)N1N=C(c2ccc(C)cc2)CC1c1cc(OC)ccc1OC (configuration not stated),-22%,10µM*,?,14%
CCc1ccc2[nH]cc(S(=O)(=O)c3ccc(C(C)C)cc3)c(=O)c2c1,i,-6%,-6%,nt
C#CCn1c(=NC(=O)c2ccc(S(=O)(=O)N3CCc4ccccc4C3)cc2)sc2cc(S(N)(=O)=O)ccc21,i,4µM*,3.5µM*,-31%
Cn1nc([N+](=O)[O-])nc1Sc1nnc(-c2ccccc2)o1,i,5.6µM*,?,-3%
CC(C)OC(=O)c1c(-c2ccccc2)c(-c2ccccc2)nn(C)c1=O,-18%,-27%,2%,nt
Cc1ccc(C)c(SCC(=O)NC(=O)NC2CCCC2)c1,-19%,11µM*,2%,-4%
CCOc1ccccc1NC(=O)C(c1ccccc1)N1Cc2ccccc2C1=O (configuration not stated),-1%,-22%,-9%,nt
Cc1c(Cl)cccc1-n1ncc(C(=O)N2CCc3ccccc3C2)c1C1CCN(C(=O)OC(C)(C)C)CC1,-7%,6%,-13%,nt
CCC(C)N(CCNC(=O)c1ccc2c(c1)NC(=O)c1ccccc1S2)C1CCCCC1 (configuration not stated),?,3.5µM*,?,6%
COc1ccc(CC(=O)NCC2CCCN(Cc3ccc(OC(F)(F)F)cc3)C2)cc1 (configuration not stated),-23%,10µM*,-1%,21%
COc1cc(CNC(=O)c2cccc(COc3ccc(Cl)cc3)c2)cc(OC)c1,i,3.2µM*,-17%,-10%
N=c1n(CCN2CCCCC2)c2ccccc2n1CC(=O)c1cccs1,i,5.6µM*,-25%,2%
O=C(N/N=C/c1c[nH]c2ccc(Br)cc12)c1ccn(Cc2ccc(Cl)cc2Cl)n1,i,11µM*,-9%,-2%
C[C@@]12CCC(=O)C=C1C=CC1C2CC[C@]2(C)C1CC[C@@]21CCC(=O)O1 (some centres not stated),nt,nt,nt,-1%
